About 83,000 compounds went through this panel and 20% of them were active in at least one assay; those are over-represented in the sample as a whole.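 Step 1: grow cells in 96-well plates. Step 2: add test compound at a single concentration. Step 3: incubate 48 h. Step 4: record percent growth.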 Values without a mark were called inactive. Activity calls are given as the source filed them.
What follows are compounds tested on MOLT-4 leukemia (assay: NCI-60 one-dose screen, 48 h (100 = growth as untreated, 0 = no growth, -100 = all killed)). Conditions: 10 µM unless noted.
Method: Growth inhibition of the MOLT-4 human tumor cell line is measured as a screen for anti-cancer activity. Cells are grown in 96 well plates and exposed to the test compound for 48 hours. Compounds are tested at a single concentration, which is 10^-5 M for most compounds. The reported endpoint is percent growth (GI% or GIPRCNT), where numbers from 0 - 100% represent growth inhibition, and numbers from -100% - 0 represent cell death. For example, a value of 40 represents 60% growth inhibition. A value of 0 means no net growth occurred over the course of the experiment. A value of -40 indicates 40% of cells at the beginning of the experiment died by the end of the experiment. A value of -100 means all cells are dead at the end of the experiment.
NCI-60 Human Tumor Cell Lines Screen was performed using the standard one-dose NCI protocol, which is described in more detail at https://dtp.cancer.gov/discovery_development/nci-60/default.htm.
Compounds with GIPRCNT values below 10 were considered active. Activity score was based on GIPRCNT using the following formula: […]
Score is 0 for GIPRCNT values of 100 or above, 50 for GIPRCNT values of 0, and 100 for GIPRCNT values of -100.
Compound `Cc1ccc(C2CC(c3cccc(Nc4ccncc4)c3)=Nc3c(N)nc(N)nc3N2)cc1` (stereo not given) has a growth of 33.4%.
With `N#CSc1c[nH]c2ccc(/C=C/C(=O)/C=C(O)/C=C/c3ccc4[nH]cc(SC#N)c4c3)cc12` the growth was -28.2% (active).
Work on `COc1cc(Cc2cc(OC)c(O)c(OC)c2)cc(OC)c1O` yielded a growth of 74.9%.
`Nc1nc(N)c2c(n1)NC(c1cccc(Nc3ccnc4cc(C(F)(F)F)ccc34)c1)CC(c1ccc3c(c1)OCO3)=N2` (stereo not given) showed a growth of 29%.
For `CC(C)NS(=O)(=O)/N=C1\NC(=O)NC1=C(Cl)Cl`, the growth was 87%.
For `COc1cc(N2C(=O)[C@H](Cl)C2c2ccc(SC)cc2)cc(OC)c1OC` (stereo not given in full), the growth was 7.86% (active).
Compound `O=C(O)CC(C(=O)O)/C(=C\c1ccccc1)c1ccccc1` (stereo not given) has a growth of 98.9%.
Compound `Nc1c(Br)cc2c(c1Br)Cc1cc([N+](=O)[O-])ccc1-2` has a growth of 83.4%.
For `C=C1CC[C@@H]2C(C)(C)[C@H](O)CC[C@@]2(C)[C@@H]1COc1ccc2ccc(=O)oc2c1`, the growth was 31.6%.
`CN(C)c1ccc([C@@H](C(=O)Nc2cccc([N+](=O)[O-])c2)N(C(=O)c2cc3ccccc3[nH]2)c2cccc([N+](=O)[O-])c2)cc1` showed a growth of 92%.
`Cc1ncc(C(=O)Nc2ccc(CN3CCN(C)CC3)c(C(F)(F)F)c2)cc1C#Cc1cnc(N)c2ccc(C#N)cc12` was tested, and the growth was 8.65% (active).
`O=C1C(Cl)=C(Nc2ccccc2)C(=O)c2ccccc21` was tested, and the growth was -20.1% (active).
`CCNC(=O)N1CCc2c(Br)c3c(c(OC)c2C1Cc1ccc(OC)cc1)OCO3` (stereo not given) was tested, and the growth was 23.6%.
With `C=CCN=c1sc(-c2ccc3ccccc3c2)cn1NC(=O)c1cc2ccc1CCc1ccc(cc1)CC2` the growth was 45.3%.
For `C=C[C@@]1(C)CC(=O)[C@@H](C(C)(C)c2cn(C)c3ccc(Br)cc23)C[C@@H]1O[Si](C)(C)C(C)(C)C`, the growth was 94.7%.
For `C/C(=C(\c1ccc(OCCN2CCCCCC2)cc1)c1ccc(OC(=O)c2ccccc2)cc1)c1ccc(Cl)cc1`, the growth was 8.86% (active).
For `CNC(=O)c1cc(Oc2ccc3c(c2)sc2nc(-c4cc(C(F)(F)F)cc(C(F)(F)F)c4)cn23)ccn1`, the growth was 45.3%.
`Cc1c2ccccc2nc2cc3c(cc12)[C@H]1CC[C@]2(C)C(=O)CC[C@H]2[C@@H]1CC3` was tested, and the growth was 80.8%.
With `Cc1nn(-c2ccc([N+](=O)[O-])cc2)c2ncnc(N/N=C/c3ccccc3O)c12` the growth was 4% (active).
Compound `CCN(CC)C(=O)CC1=C(C)/C(=C/c2[nH]c(-c3ccc[nH]3)cc2OC)N=C1C` has a growth of 12.4%.
For `N#Cc1c(-c2ccc(Cl)cc2)nc(NN=Cc2ccc[nH]2)nc1N1CCOCC1`, the growth was 17.4%.
With `O=C(NN1C(=O)CSC1c1cccc([N+](=O)[O-])c1)c1ccc(NC(=O)c2ccccn2)cc1` (stereo not given) the growth was 69.7%.
`ClCCn1cnc2c(SCc3ccccc3)ncnc21` showed a growth of 45.8%.
`COc1ccc2c(c1)CC[C@@H]1[C@@H]2CC[C@]2(C)c3c(cc(C#N)c4c3sc3ccccc34)C[C@@H]12` was tested, and the growth was 92.1%.
For `O=[N+]([O-])c1ccccc1Nc1ccc2ccccc2c1`, the growth was 76.8%.
In the case of `CN(C)C1CN(C(=O)c2cc(-c3ccc4ncnc(N5CCc6cc(F)c(Cl)cc65)c4c3)cnc2N)C1`, the growth is reported as 4.86% (active).
Compound `O=C(O)c1cn(C2CC2)c2cc(N3CCN(C(=O)N/N=C/c4cccc5ccccc45)CC3)c(F)cc2c1=O` has a growth of 100%.
For `CC1(C)CC[C@]23CC[C@]4(C)[C@H](CC[C@@H]5[C@@]6(C)C/C(=C/O)C(=O)C(C)(C)[C@@H]6CC[C@]54C)[C@H]2[C@H]1OC3`, the growth was 97.7%.
Work on `CCCCNC(=O)c1ccc2c(c1)nc(-c1ccccc1)n2C1CCCCC1` yielded a growth of 94.6%.
`Cc1nn(C)c2ncnc(N/N=C/c3cccc(O)c3O)c12` was tested, and the growth was 3.79% (active).
For `O=C(/C=C/C12c3ccccc3C(c3ccccc31)C1C(=O)NC(=O)C12)c1ccc(I)cc1` (stereo not given), the growth was 6.91% (active).
Compound `COc1ccc(C2CC(c3ccccc3)=NN2C(=O)c2cc(OC)c(OC)c(OC)c2)cc1O` (stereo not given) has a growth of 18.9%.
`C[C@@H]1CN(c2cnc(C(=O)Nc3cc(F)cc4cccnc34)cn2)C[C@H](C)N1` showed a growth of 33%.
For `O=C1/C(=C/c2c[nH]c(=O)[nH]c2=O)SC(=S)N1Cc1ccccc1`, the growth was 103%.
Work on `CCCC(=O)NC(c1ccc2c(c1)OCO2)c1cc(Cl)c2cccnc2c1O` (stereo not given) yielded a growth of 16.6%.
Compound `COC(=O)c1ccc2cc(OC)c(OC)cc2c1` has a growth of 85.8%.
`Cc1nc2sc(C(=O)Nc3cccc4ccccc34)c(N)c2cc1C(=O)c1ccccc1` was tested, and the growth was 21.4%.
`Brc1ccc(Nc2nc(Nc3cnc4ccccc4c3)c3[nH]cnc3n2)cc1` gave a growth of 78.3%.
In the case of `Cc1cc(N2CCN(CC(=O)Nc3ccc4c(ccn4Cc4ccccc4)c3)CC2)nc(N2CCOCC2)n1`, the growth is reported as 77.8%.
`COc1ccc(C(=O)/C=C/c2ccccc2)cc1S(N)(=O)=O` gave a growth of 57.5%.

— PubChem BioAssay (NCI)
